According to PubChem BioAssay (NCI):
Compounds without any hit were thinned out: in the full panel of roughly 83,000, 20% have a hit.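 Plates (96-well) were seeded with cells, treated with compound at one concentration, and incubated for 48 hours before percent growth was determined.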 Unmarked numbers belong to inactive results. Calls of active or inactive are those of the source.

Tested on: HT29 colon
Assay: NCI-60 one-dose screen, 48 h (100 = growth as untreated, 0 = no growth, -100 = all killed)
Settings: 10 µM unless noted
Method: Growth inhibition of the HT29 human tumor cell line is measured as a screen for anti-cancer activity. Cells are grown in 96 well plates and exposed to the test compound for 48 hours. Compounds are tested at a single concentration, which is 10^-5 M for most compounds. The reported endpoint is percent growth (GI% or GIPRCNT), where numbers from 0 - 100% represent growth inhibition, and numbers from -100% - 0 represent cell death. For example, a value of 40 represents 60% growth inhibition. A value of 0 means no net growth occurred over the course of the experiment. A value of -40 indicates 40% of cells at the beginning of the experiment died by the end of the experiment. A value of -100 means all cells are dead at the end of the experiment.
NCI-60 Human Tumor Cell Lines Screen was performed using the standard one-dose NCI protocol, which is described in more detail at https://dtp.cancer.gov/discovery_development/nci-60/default.htm.
Compounds with GIPRCNT values below 10 were considered active. Activity score was based on GIPRCNT using the following formula: […]
Score is 0 for GIPRCNT values of 100 or above, 50 for GIPRCNT values of 0, and 100 for GIPRCNT values of -100.

SMILES	growth
O=C1N/C(=C\c2ccccc2)c2ncccc21	113%
COc1ccc(/C=C2\SC(=O)N(CN3CCN(c4cc5c(cc4F)c(=O)c(C(=O)O)cn5C4CC4)CC3)C2=O)cc1	111%
O=C1CCC(N2C(=O)c3cccc(NCCOCCOCCNC(=O)c4cc5c(o4)C(=O)c4ccccc4C5=O)c3C2=O)C(=O)N1 (stereo not given)	-16.8% (active)
COc1cc2nc(SCc3cc(OC)c(OC)c(OC)c3)n(-c3ccccc3OC)c(=O)c2cc1OC	66.6%
Clc1cccc(Cl)c1Nc1ccc2nnc(-c3ccncc3)n2n1	106%
Cc1cc(O)cc2c1[C@H]1CC[C@]3(C)[C@@H](O)CC[C@H]3[C@@H]1C=C2	93.5%
COc1cc(CNCCCN2C(=O)c3ccc4c5c(ccc(c35)C2=O)C(=O)N(CCCNCc2cc(OC)c(OC)c(OC)c2)C4=O)cc(OC)c1OC	-47.6% (active)
COc1ccc(NC(=O)COc2ccccc2)c(C(N)=O)c1	6.77% (active)
CCC(=O)Nc1nnc(Cc2ccc(OC)c(OC)c2)s1	-46.9% (active)
O=C(N/N=C/c1ccc2c(c1)OCO2)c1cnn2c1NC(c1ccccc1)C2 (stereo not given)	26.7%
CCCN1CCN(c2ccc3nc(-c4ccc5nc(-c6ccc(C(F)(F)F)cc6)[nH]c5c4)[nH]c3c2)CC1	-44% (active)
COc1ccc(CSc2nc3cc(OC)c(OC)cc3c(=O)n2-c2ccc(Cl)cc2)cc1	112%
COc1ccc(Cn2c(Br)c3c(c2-c2cc(OC)c(OC)c(OC)c2)CCc2sc(N)nc2-3)cc1	-12.4% (active)
COc1ccc(-c2nc3sc(C)cn3c2/C=C/C(=O)c2cc(OC)c(OC)c(OC)c2)cc1	60.1%
O=c1c2c(=NCCN3CCCC3)cc3c(=O)n(CCCN4CCOCC4)c(=O)c4ccc(c(O)n1CCCN1CCOCC1)c2c4-3	-16.9% (active)
Clc1ccc(Nc2ccnc(N3CCN(c4ccnc5cc(Cl)ccc45)CC3)n2)cc1	32.2%
Cc1ccc(S(=O)(=O)N2CCc3ccc(O)c4c3C2Cc2ccc3c(c2-4)OCO3)cc1 (stereo not given)	52.3%
Nc1nc2c(s1)CCc1c-2c(Br)n(Cc2ccccc2)c1Br	97.6%
O=C1CC2c3cc(-c4cc5ccccc5o4)ccc3CCN2C(=O)N1c1ccccc1 (stereo not given)	85.7%
CCOc1ccc(-c2cnnn2-c2nonc2-n2cccc2)cc1	1.88% (active)

SMILES	growth
CCCCc1ccc(C(O)(CCN2CC3CCC(CC3)C2)c2ccccc2)cc1 (stereo not given)	68.8%
O=C(c1cnn2c1NC(c1ccc(F)cc1)C2)N1CCCCC1 (stereo not given)	103%
COc1ccc(/C=N/NC(=O)c2cnn(CC(O)Cc3ccccc3)c2N)cc1OC1CCCC1 (stereo not given)	93.6%
FC(F)(F)c1ccc2c(c1)n1cnnc1c1nncn21	107%
CCOC(=O)n1cc(C2=C(c3cn(C)c4ccccc34)COC2=O)c2ccccc21	9.6% (active)
COc1ccc(OC2=C(C#N)C(=N)N3c4ccccc4Sc4ccccc4C3N2)cc1 (stereo not given)	119%
OC[C@@H](O)[C@@H](O)CO	106%
FCOC(C(F)(F)F)C(F)(F)F	107%
O=C(C[Si](CC(=O)c1cccc(C(F)(F)F)c1)CC(=O)c1cccc(C(F)(F)F)c1)c1cccc(C(F)(F)F)c1	62.8%
O=c1[nH]c(=S)c2c(n1CCCO)CCC2	104%
CC(C)(C)[Si](C)(C)OC1[C@@H](COC(N)=O)O[C@@H](n2cnc3c(N)ncnc32)[C@H]1O[Si](C)(C)C(C)(C)C (stereo not given in full)	93.6%
COC(=O)c1c2c(c(C)[n+]([O-])c1C)C(=O)C=C(NCc1ccc(F)c(Cl)c1)C2=O	3.68% (active)
NC(=O)c1cc(Cl)ccc1NC(=O)COc1ccccc1	17.6%
Oc1ccc(Cl)cc1CNc1nc2ccccc2[nH]1	-46% (active)
Cc1ccccc1-c1cc(-c2ccc(Br)s2)[nH]c(=O)c1C#N	112%
O=C(Nc1ccccc1O)c1ccc(NS(=O)(=O)c2cccc3cccnc23)cc1	39.9%
CCOC(=O)c1cc2c(n(C)c1=O)-c1cnn(-c3ccc(OC)cc3)c1CC2	95.6%
CCCCCCCC/C=C\CCCCCCCCOc1cccc(CC(=O)NCC[N+]2(C)CCCC2)c1	38.5%
O=C(Nc1ccc(F)cc1)c1ccc(C(=O)Nc2ccc(F)cc2)cc1	97.7%
Cc1ccc2nc(NC(=O)CSC(=S)N3CCN(Cc4ccccc4)CC3)sc2c1	-62.7% (active)
